# CF NFkB block – inhibitors of cystic fibrosis induced NF-kB. KKLEB NF-kB-GFP reporter, PAF-induced, GFP fluorescence overnight. inhibition, % at 5 µM. 0.86% of 360,000 active;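 active means at least 50% inhibition at 5 µM, scaled per plate between neutral and stimulator controls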;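 further: PAF is a Pseudomonas aeruginosa culture filtrate used as stimulus; plate controls were PAF-stimulated DMSO wells for no effect and unstimulated DMSO wells for full effect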
# KKLEB tox – counter-screen for CF NF-kB inhibitors: cytotoxicity | KKLEB CF airway cells viability, ATPlite luminescence, overnight; stronger effect = lower value; cells stimulated with P. aeruginosa culture filtrate | activity change (cytotoxicity), % at 5 µM | 0.36% of 360,000 active | AID 602141;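 active means corrected activity change at or below -50% at 5 µM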
# Peg3 prom inh – inhibitors of Peg3 promoter | HeLa PEG-Prom luciferase reporter, luminescence, overnight | inhibition, % at 20 µM | 1.7% of 360,000 active;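 active means inhibition of at least 50% at 20 µM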
# HIF-2a block – blocks HIF-2a reporter activity; 786-0 RCC cells HIF-2a reporter, luciferase luminescence, overnight; inhibition, % at 18.8 µM; 0.72% of 360,000 active; AID 624352;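 active means inhibition of the luminescence signal of 40% or more relative to plate controls, in a single-dose primary screen at 18.75 µM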
# TWEAK Fn14 block – blocks TWEAK-Fn14 interaction in a reporter cell assay; TWEAK-stimulated Fn14 reporter cells, luciferase luminescence, 8 h; inhibition, % at 10 µM; 2% of 360,000 active; in the data active means inhibition above about 50%
# TROY signal inh – TROY signaling inhibition; Q293 LMP1-TROYcd NF-kB luciferase reporter, 4 h; inhibition, % at 10 µM; 0.98% of 360,000 active; AID 1347056;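 active means compounds whose plate-normalised and pattern-corrected inhibition of the luciferase reporter signal at the single screening dose is 50% or more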
# * = called active by the depositor; x = no result shown. Rows were chosen to be rich in hits. Some 4% of all compounds tested hit in one or more screens of this group.
SMILES,CF NFkB block,KKLEB tox,Peg3 prom inh,HIF-2a block,TWEAK Fn14 block,TROY signal inh
O=C(O)CCCCCCCCCCCc1ccccc1,8,6,-1,9,5,-17
CC(=O)NCCc1ccc(C(=O)COC(=O)c2cccs2)cc1,3,-12,-178,-18,61*,48
O=C(Nc1ccc(Br)cc1)c1ccc(F)c(S(=O)(=O)NCc2cccs2)c1,11,-12,17,6,58*,41
Cc1ccccc1OCC(=O)NNC(=O)c1ccc2c(=O)n3c(nc2c1)CCC3,6,14,-6,4,7,-7
Cc1nc(-c2ccc(NC(=O)/C=C\C(=O)O)cc2)cs1,-1,16,19,-15,20,61*
CC(=O)C(Cc1ccccc1)NC(=O)CCl (configuration not stated),-3,-22,23,18,8,-24
Cc1cnc(NC(=O)c2nn(C)cc2[N+](=O)[O-])s1,16,-3,94*,-24,-10,-1
COc1ccc(COC(=O)C2=C(C)NC(=O)NC2c2ccccc2F)cc1 (configuration not stated),4,-4,27,39,0,35
O=C(CCNC(=O)c1ccccc1Cl)NCCc1ccc(C(F)(F)F)cc1,-18,-2,-6,4,72*,14
O=C(NCc1ccc(OC(F)(F)F)cc1)c1ccc2c(c1)S(=O)(=O)c1ccccc1C2=O,10,-7,14,-3,-14,-8
C=C(C)COc1ccc(-c2[nH]ncc2-c2ccccc2)c(O)c1,6,-2,12,14,2,7
COc1cc(OC)cc(-c2cc3ccc(OC)cc3cn2)c1,0,-55*,-180,-267,9,-25
CON/C=N/C(=S)Nc1ncc(C(F)(F)F)cc1Cl,-20,19,5,1,-11,-13
O=C(NC(=S)NCC1CCCO1)c1cccc([N+](=O)[O-])c1 (configuration not stated),-11,-6,5,6,2,1
C[C@H]1CN([C@@H](C)CO)S(=O)(=O)c2ccc(Br)cc2O[C@@H]1CN(C)Cc1cccc(F)c1,-9,-2,56*,16,17,9
O=[N+]([O-])c1cccnc1Sc1ccc(Br)cc1,-9,-12,4,-1,0,5
CCc1ccc(S(=O)(=O)/N=C2\C=C(NS(=O)(=O)c3ccccc3)C(=O)c3ccccc32)cc1,69*,-10,-33,-63,-6,-22
Cc1[nH]c(=O)c(C#N)c(C)c1Br,20,-12,-1,8,-1,-10
Cc1cc(OCC(=O)Nc2ccc(N3CCN(C(=O)c4ccco4)CC3)cc2)cc(C)c1Cl,8,16,47,2,52*,52*
CCCCC(O)(c1ccc(OC)cc1)C(CN1CCOCC1)c1ccccc1 (configuration not stated),8,-7,52*,29,27,12
Cc1c(Cl)cccc1NC(=O)CSc1nncn1-c1cccnc1,-10,-7,2,4,27,-6
COc1cc(NC(=O)c2ccc(F)cc2)c(OC)cc1Cl,-20,5,-16,-22,9,3
CCN(CC)CCNC(=O)c1cc(-c2ccc(Br)s2)nc2ccccc12,-2,-8,101*,-35,-23,-48
CCOC(=O)c1c(C)[nH]c(C2=NNC(=Nc3ccccc3OC)SC2)c1C,-21,6,-230,-213,51*,42
O=C(NC1=NC2CCCCC2N1)c1ccccc1 (configuration not stated),-2,-1,-17,-20,76*,44
O=C(OCc1ccccc1)N(CCCCN(CCCNCc1ccccc1)C(=O)OCc1ccccc1)CCCNCc1ccccc1,68*,-90*,108*,89*,102*,34
CC(=O)Nc1ccc(SCC(=O)c2cc(C)n(-c3ccccc3F)c2C)cc1,-25,11,18,50*,87*,66*
CCc1cc(OCCN(C)C)ccc1Cl,-3,4,11,14,-2,2
CCc1ccc(-c2cc(C(=O)Nn3cnnc3)c3ccccc3n2)cc1,-1,-32,37,11,59*,-2
COc1ccc(-c2c(-c3ccc(OC)c(C)c3O)n[nH]c2C)cc1,2,3,24,22,-1,-1

# Assay outcomes (PubChem BioAssay)
